Among the data in PubChem BioAssay (NCI) are growth values, retold here.

Some test systems named below: NCI-H226 lung; NCI-H322M lung; NCI-H460 lung; HOP-92 NSCLC; NCI-H522 lung; A549/ATCC NSCLC; 786-0 renal; COLO 205 colon; DU-145 prostate; K-562 leukemia; MALME-3M melanoma; MDA-MB-231 breast; RXF 393 renal; SF-268 CNS; SF-295 CNS; SF-539 CNS; UACC-257 melanoma; M14 melanoma; HOP-62 NSCLC.
Assay in all cases: NCI-60 one-dose screen, 48 h (100 = growth as untreated, 0 = no growth, -100 = all killed)
Holding throughout (conditions): 10 µM unless noted

About 83,000 compounds went through this panel and 20% of them were active in at least one assay; those are over-represented in the sample as a whole.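 Testing used 96-well plates and a 48-hour single-concentration exposure. Example: -40 means 40% of the starting cells died.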 Unmarked numbers belong to inactive results. Active and inactive are the calls of the source. The calls were made as follows: active = growth percent below 10; inactive = the rest.

Turning to `C=C(C)[C@@H]1CC[C@]2(C(=O)N3CCNCC3)CC[C@]3(C)[C@H](CC[C@@H]4[C@@]5(C)C/C(=C/c6ccncc6)C(=O)C(C)(C)[C@@H]5CC[C@]43C)[C@@H]12`, the growth in the experiment with NCI-H226 lung was 95.7%; in the experiment on NCI-H322M lung, 110%; in the experiment with NCI-H460 lung, 107%; with HOP-92 NSCLC it was 95.8%; with NCI-H522 lung it was 96.8%; with A549/ATCC NSCLC, 102%. For the same compound, the growth with 786-0 renal was 108%; in the experiment on COLO 205 colon, 113%; in the experiment with DU-145 prostate, 113%; in the experiment with K-562 leukemia, 97.3%; with MALME-3M melanoma it was 114%; in the experiment on MDA-MB-231 breast, 116%. Also, the growth in the experiment on RXF 393 renal is 117%; in the experiment on SF-268 CNS, 103%; with SF-295 CNS, 104%; in the experiment with SF-539 CNS, 105%; in the experiment on UACC-257 melanoma, 104%; in the experiment with M14 melanoma, 108%.

For the compound `OCc1ncc(-c2ccccc2)s1`, the growth in the experiment on NCI-H226 lung was 125%; in the experiment with NCI-H322M lung, 173%; in the experiment with HOP-62 NSCLC it was 96.9%; in the experiment with NCI-H460 lung, 102%; in the experiment with HOP-92 NSCLC, 91.3%; with NCI-H522 lung, 97.5%. The growth is 110% with A549/ATCC NSCLC; 60% in the experiment on 786-0 renal; 114% in the experiment with COLO 205 colon; 107% in the experiment on DU-145 prostate; 93.2% in the experiment with K-562 leukemia; 94.2% with MALME-3M melanoma. The growth in the experiment on MDA-MB-231 breast was 113%; with RXF 393 renal, 122%; in the experiment with SF-268 CNS, 99.8%; in the experiment with SF-295 CNS, 106%; in the experiment on SF-539 CNS, 98.1%; with UACC-257 melanoma it was 105%. In addition, in the experiment on M14 melanoma, the growth is 93.9%.

For `Cn1ccc(Nc2nccc(Oc3ccc(C(=O)Nc4cccc(F)c4)c(Cl)c3)n2)c1`, the growth was 68% in the experiment with NCI-H226 lung; 48.4% with NCI-H322M lung; 100% in the experiment on HOP-62 NSCLC; 106% in the experiment with NCI-H460 lung; 76.4% with HOP-92 NSCLC; 43.1% in the experiment with NCI-H522 lung. In addition, the growth with A549/ATCC NSCLC is 97.2%; in the experiment on 786-0 renal it was 79.8%; with COLO 205 colon it was 105%; in the experiment on DU-145 prostate it was 47.9%; in the experiment with K-562 leukemia, 70.6%; in the experiment on MALME-3M melanoma it was 94.6%. For the same compound, the growth in the experiment with MDA-MB-231 breast was 99%; in the experiment on RXF 393 renal, 105%; in the experiment on SF-268 CNS it was 79.4%; with SF-295 CNS, 61.8%; in the experiment on SF-539 CNS, 84.9%; in the experiment on UACC-257 melanoma, 79.5%. In the experiment on M14 melanoma, the growth is 96.9%.

For `O=C1Nc2ccc(Cl)cc2C12Nc1cc(Cl)ccc1S2` (centres undefined), the growth is 105% in the experiment with NCI-H226 lung; 100% in the experiment on NCI-H322M lung; 103% with HOP-62 NSCLC; 62.7% in the experiment with NCI-H460 lung; 77.2% with HOP-92 NSCLC; 47.1% in the experiment with NCI-H522 lung. Besides, the growth with A549/ATCC NSCLC is 72.9%; with 786-0 renal, 89.4%; with COLO 205 colon, 101%; with DU-145 prostate, 96.5%; with K-562 leukemia, 39.2%; in the experiment with MALME-3M melanoma it was 74.2%. Moreover, the growth was 83.2% with MDA-MB-231 breast; -8.23% (active) in the experiment on RXF 393 renal; 88.3% in the experiment with SF-268 CNS; 106% in the experiment with SF-295 CNS; 87.9% in the experiment with SF-539 CNS; 129% in the experiment with UACC-257 melanoma. Further, in the experiment on M14 melanoma, the growth is 93.9%.

On to `CC(C)(C)n1cc(-c2ccnc(NCCCNS(=O)(=O)c3cccc(F)c3)c2)c(-c2cccc(O)c2)n1`, for which the growth with NCI-H226 lung was 60.9%; in the experiment with NCI-H322M lung, 58.6%; with HOP-62 NSCLC, 73.8%; in the experiment on NCI-H460 lung, 19.6%; in the experiment on HOP-92 NSCLC, 79.5%; in the experiment on NCI-H522 lung it was 47.6%. Also, the growth was 42.5% in the experiment with A549/ATCC NSCLC; 29.5% in the experiment on 786-0 renal; 8.99% (active) in the experiment with COLO 205 colon; 66% in the experiment with DU-145 prostate; 2.9% (active) in the experiment on K-562 leukemia; 50.3% in the experiment on MALME-3M melanoma. Moreover, the growth in the experiment with MDA-MB-231 breast was 37.3%; in the experiment with RXF 393 renal it was 46.5%; in the experiment on SF-268 CNS it was 54%; with SF-295 CNS it was 31.6%; in the experiment with SF-539 CNS it was 39.3%; in the experiment with UACC-257 melanoma, 52.9%. Besides, the growth in the experiment with M14 melanoma was 34.9%.

In the case of `C=C1CCC2C(C)(CO)C(O)CCC2(C)C1C/C=C1/C(=O)OCC1O/C=C/c1ccccc1` (centres undefined), the growth in the experiment with NCI-H226 lung is 83.7%; in the experiment on NCI-H322M lung, 94.7%; in the experiment on HOP-62 NSCLC it was 104%; in the experiment with NCI-H460 lung, 75.2%; in the experiment with HOP-92 NSCLC it was 76.1%; in the experiment on NCI-H522 lung it was 60.3%. Moreover, the growth with A549/ATCC NSCLC is 71.8%; in the experiment on 786-0 renal, 93.1%; in the experiment with COLO 205 colon, 101%; with DU-145 prostate, 82.8%; in the experiment with K-562 leukemia, 22.9%; in the experiment on MALME-3M melanoma, 105%. Moreover, the growth with MDA-MB-231 breast was 95.6%; with RXF 393 renal it was 81.2%; with SF-268 CNS, 96.7%; with SF-295 CNS it was 92.7%; in the experiment with SF-539 CNS, 96.9%; with UACC-257 melanoma, 83.6%. In addition, in the experiment on M14 melanoma, the growth is 86.1%.

Regarding `COc1cc(NC(N)=NCCC(C)(C)Oc2ccc(C(F)(F)F)cc2)ncc1C#N`, the growth in the experiment with NCI-H226 lung is 60.3%; in the experiment with NCI-H322M lung, 20.5%; with HOP-62 NSCLC it was 31%; in the experiment on NCI-H460 lung, -79.3% (active); with HOP-92 NSCLC, -10.6% (active); in the experiment on NCI-H522 lung, -83.7% (active). In addition, the growth in the experiment on A549/ATCC NSCLC is -42.6% (active); in the experiment with 786-0 renal, 7.56% (active); in the experiment on COLO 205 colon, -87.8% (active); in the experiment with DU-145 prostate it was -32.6% (active); in the experiment with K-562 leukemia, -43.7% (active); in the experiment with MALME-3M melanoma, -81.2% (active). For the same compound, the growth in the experiment on MDA-MB-231 breast was -54.4% (active); with RXF 393 renal, -50.4% (active); with SF-268 CNS it was 30.8%; with SF-295 CNS, -40.7% (active); in the experiment with SF-539 CNS, 11.7%; with UACC-257 melanoma, -46.2% (active). Moreover, the growth in the experiment on M14 melanoma is -68.3% (active).

Regarding `O=C(Nc1cccc(-n2cc(-c3ccncc3)c(-c3ccc(Cl)c(O)c3)n2)c1)Nc1cccc(C(F)(F)F)c1`, the growth in the experiment with NCI-H226 lung was 35.1%; in the experiment with NCI-H322M lung, 48.2%; with HOP-62 NSCLC, 38.1%; in the experiment with NCI-H460 lung, 7.29% (active); in the experiment on HOP-92 NSCLC, -17.7% (active); with NCI-H522 lung, -10.8% (active). The growth in the experiment on 786-0 renal is 34.4%; in the experiment on COLO 205 colon it was 94.2%; in the experiment with DU-145 prostate, 23.1%; in the experiment with K-562 leukemia, 13.4%; with MALME-3M melanoma it was 1.16% (active); in the experiment on MDA-MB-231 breast, 21.3%. The growth in the experiment on RXF 393 renal is 31.3%; in the experiment with SF-268 CNS, 28.5%; in the experiment with SF-539 CNS, 38.5%; with UACC-257 melanoma, -11.6% (active); in the experiment on M14 melanoma, 16.6%.
